PubChem BioAssay (NCI)
About 83,000 compounds went through this panel and 20% of them were active in at least one assay; those are over-represented in the sample as a whole.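 Cells were grown in 96-well plates and exposed to the test compound at a single concentration for 48 hours; results are reported as percent growth, with values below 10 considered active.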 The source made the active and inactive calls.

Key:
Assay in all cases: NCI-60 one-dose screen, 48 h (100 = growth as untreated, 0 = no growth, -100 = all killed)
Settings in all cases: 10 µM unless noted
[1] = system: T-47D breast
[2] = system: BT-549 breast
[3] = system: MDA-MB-435 melanoma
[4] = system: SW-620 colon
[5] = system: MCF7 breast
[6] = system: HCT-116 colon
[7] = system: KM12 colon
[8] = system: HCC-2998 colon

Measured: growth

COP(=O)(OC)C(C)(C)CC(=O)CC(C#N)(C#N)C(C#N)C#N
inactive: [1] 106% | [2] 96.2% | [3] 104% | [4] 104% | [5] 92.1% | [6] 92.4% | [7] 104%

COC(=O)c1cc(-c2ccc(S(C)(=O)=O)cc2)[nH]c1N/N=C/c1c(Cl)cccc1Cl
active: [3] -69.7% | [5] -5.62%
inactive: [1] 31.2% | [2] 70.7% | [4] 15% | [6] 11.4% | [7] 20.6%

CCOc1nc(-c2ccccc2)cc2c(O)c(C(=O)NN)[nH]c(=O)c12
inactive: [1] 108% | [2] 126% | [3] 113% | [4] 97.4% | [5] 127% | [6] 102% | [7] 104%

Cc1nc(-c2ccccc2)cc2c(O)c(C(=O)NN)[nH]c(=O)c12
inactive: [1] 92.4% | [2] 193% | [3] 109% | [4] 97.5% | [5] 77.8% | [6] 110% | [7] 115%

CCOC(=O)c1c(C)c2c(n1C)CSc1cc(C(=O)c3ccccc3)c(=O)[nH]c1-2
inactive: [1] 72.3% [100 µM] | [2] 93.7% [100 µM] | [3] 84.6% [100 µM] | [4] 93.8% [100 µM] | [5] 90.6% [100 µM] | [6] 85.8% [100 µM] | [7] 97.4% [100 µM]

O=S(=O)(NCCNc1nccc(-c2c(-c3cccc(F)c3)nc3occn23)n1)c1ccc(Br)cc1
inactive: [1] 76.7% | [2] 103% | [3] 68.5% | [4] 91.8% | [6] 69.1% | [8] 106% | [7] 88.9%

O=C(Nc1ccc(NC(=O)c2cc(=O)[nH]c3ccccc23)cc1)Nc1cccc(C(F)(F)F)c1
inactive: [1] 58.1% | [2] 62.8% | [3] 77.1% | [4] 59.6% | [5] 70.7% | [6] 41.1% | [7] 53.3%

C=CCc1c2c(c(OC)c3ccoc13)C(=O)/C(=C/c1ccccc1OC)O2
inactive: [1] 59.8% | [2] 46.1% | [3] 47.8% | [4] 47.2% | [5] 32.6% | [6] 21.4% | [7] 46.8%

O=C1c2cccc(NCCN=Cc3cc(O)ccc3O)c2C(=O)c2c(NCCN=Cc3cc(O)ccc3O)cccc21
inactive: [2] 41.7%
active: [1] -2.29% | [3] -5.74% | [4] -68.7% | [5] -59.6% | [6] -17.3% | [7] -71.3%

COc1ccc(/C=N/C2=C(C#N)C(c3cccc(Cl)c3)c3c(ccc4ccccc34)O2)cc1 (stereo not drawn)
active: [3] -36%
inactive: [1] 36.7% | [2] 29.3% | [4] 23.7% | [5] 11.1% | [6] 21.8% | [7] 24.9%

CCC(C)N(c1ccc(Cl)cc1)c1nc(-c2ccc(Br)cc2)cs1 (stereo not drawn)
inactive: [1] 78.7% | [2] 121% | [3] 101% | [4] 95.5% | [6] 91% | [8] 108% | [7] 91.5%

CC1(C)c2[nH]c3ccccc3c2C[C@]2(C)[C@H]3CC=C4[C@@H]5C[C@@](C)(C(N)=O)CC[C@]5(C)CC[C@@]4(C)[C@]3(C)CC[C@@H]12
inactive: [2] 58.7% | [3] 59.3% | [4] 61.2% | [5] 29.3% | [6] 40.9% | [7] 58.2%
active: [1] 9.07%

Cn1ccc2c3c(ccc21)CC3=O
inactive: [1] 105% | [2] 106% | [3] 106% | [4] 108% | [5] 107% | [6] 101% | [7] 112%

O=[N+]([O-])c1ccc(S(=O)(=O)N2CCN(C3=NS(=O)(=O)c4ccccc4N3c3ccccc3)CC2)cc1
inactive: [1] 115% | [2] 99.8% | [3] 97.2% | [4] 103% | [5] 101% | [6] 91.2% | [7] 110%

CCCCCCCCn1ccc2cc(NC(=O)CN3CCN(c4nc(C)cc(Cl)n4)CC3)ccc21
inactive: [1] 83.4% | [2] 101% | [3] 97.7% | [4] 90.2% | [5] 78.1% | [6] 82.2% | [7] 91.9%

Cc1ccc(-c2nn(-c3ccccc3)cc2C=C2C(=O)ON=C2C(C)C)cc1
inactive: [1] 78.6% | [2] 113% | [3] 63.5% | [4] 47.2% | [6] 26% | [7] 69.8%

COc1cc(CNS(=O)(=O)c2ccc(C)cc2)ccc1OCc1cn(-c2ccc(Br)cc2)nn1
inactive: [1] 101% | [2] 110% | [3] 101% | [4] 99.1% | [5] 88% | [6] 100% | [7] 103%

O=C(/C=C/c1ccc(Cl)cc1)c1cccc(Nc2nc(Nc3ccccc3)nc(Nc3ccccc3)n2)c1
active: [5] -16.9%
inactive: [1] 55.6% | [2] 118% | [3] 102% | [4] 98.8% | [6] 29.5% | [7] 86%

CN(C)c1ccc(/C=C/C(=O)c2ccc(-n3cc(CN4CCN(c5cc6c(cc5F)c(=O)c(C(=O)O)cn6C5CC5)CC4)nn3)cc2)cc1
active: [6] -10.3%
inactive: [1] 76.8% | [2] 32% | [3] 64.7% | [4] 43.2% | [5] 24.2% | [7] 32.9%

COC(=O)c1c2c(c[n+]([O-])c1C)C(=O)C(NCc1ccccc1)=CC2=O
active: [1] -31.8% | [2] -88.7% | [3] -93.7% | [4] -19% | [5] -58.3% | [6] 1.8% | [7] -0.692%

Nc1ncnc2c1N=C(c1ccc(Cl)cc1)CC(c1ccc3c(c1)OCO3)N2 (stereo not drawn)
inactive: [1] 93.8% | [2] 95.5% | [3] 101% | [4] 100% | [5] 81.2% | [6] 83.7% | [7] 103%

Cc1ccc(Cl)cc1Nc1nc(C(F)(F)F)ccc1C(=O)N/N=C/c1cccnc1
inactive: [1] 32.9% | [2] 36.7% | [3] 39.5% | [4] 22.7% | [5] 11.7% | [6] 25% | [7] 34.7%

Cc1nnc(NC(=O)c2nc(S(=O)(=O)Cc3ccc(F)cc3)ncc2Cl)s1
active: [4] -59.8% | [6] -0.743%
inactive: [1] 38.5% | [2] 26.7% | [3] 75.9% | [5] 44.7% | [7] 90.8%

Cc1cccc(N2CCN(CC(O)COc3ccc(Cl)cc3)CC2)c1 (stereo not drawn)
inactive: [1] 94.4% | [2] 100% | [3] 84.1% | [4] 103% | [5] 121% | [6] 89.9% | [7] 97.1%

OCCOCCN(Cc1ccccn1)Cc1cc(I)cc(I)c1O
inactive: [1] 93.9% | [2] 81.6% | [3] 102% | [4] 95.5% | [5] 76% | [6] 73.4% | [7] 91.3%

O=C(O)/C(=C\c1ccc(Cl)cc1)c1ccc(Cl)cc1
inactive: [1] 95.9% | [2] 82% | [3] 97.2% | [4] 106% | [5] 92.9% | [6] 98.1% | [7] 97.6%

Fc1ccc(-c2nn(-c3ccccc3)cc2-c2nc3ccccc3o2)cc1
inactive: [1] 44.6% | [2] 66.4% | [4] 63.1% | [5] 50.9% | [6] 34.8% | [8] 101% | [7] 31.3%
